# Laboratory results as given in ChEMBL document CHEMBL1157539, “Thousands of chemical starting points for antimalarial lead identification” (Nature, 2010).
# What was measured:
# Type in all cases: functional
# Plasmodium falciparum [1] = test: GSK_TCMDC: Inhibition of Plasmodium falciparum 3D7 in whole red blood cells, using parasite LDH activity as an index of growth. Test compounds present at 2uM
# Plasmodium falciparum [2] = test: GSK_TCMDC: Inhibition of Plasmodium falciparum Dd2 in whole red blood cells, using parasite LDH activity as an index of growth. Test compounds present at 2uM
# HepG2 = test: GSK_TCMDC: Percent inhibition of human HepG2 cell line. Test compounds present at 10uM.
SMILES,Inhibition (Plasmodium falciparum [1]) [%],Inhibition (Plasmodium falciparum [2]) [%],Inhibition (HepG2) [%]
Cc1cccc2nc(-c3ccc(-c4ccc(CNCCN5CCNCC5)cc4)s3)[nH]c12.O=C(O)C(F)(F)F,88,0,30
COc1c(C2CCN(CCCCNC(=O)c3ccc(-c4ccc(C#N)cc4)c(O)c3)CC2)ccc2c1CCCC2.Cl,100,78,35
CC(C)(C)c1cc(CN2CCN(Cc3ccccc3)CC2)cc(C(C)(C)C)c1O,97,0,9
O=C(NC1CCN(Cc2cccc(C(F)(F)F)c2)CC1)c1ccc(-c2cccc(Cl)c2)s1.O=C(O)C(F)(F)F,89,33,26
CCCNCc1ccc(-c2ccc(CN(CCOC)C(=O)c3cccc(C#N)c3)cc2)nc1.O=C(O)C(F)(F)F,84,14,0
Fc1ccc2[nH]c(-c3ccc(-c4ccc(CN5CCN(CCN6CCOCC6)CC5)cc4)s3)nc2c1.O=C(O)C(F)(F)F,99,98,39
Oc1c(Cl)cc(Nc2nccc(Nc3ccc(Oc4ccccc4)cc3)n2)cc1Cl,99,26,8
COc1cccc2sc(N3CCN(C(=O)c4ccc([N+](=O)[O-])o4)CC3)nc12,95,67,0
COc1cc2c(cc1C=CC(=O)N1CCN(Cc3nc(O)c4c(C)c(C)sc4n3)CC1)OC(C)C2 (configuration not stated),82,87,0
N#Cc1ccc(C=NNc2nc3ccccc3[nH]2)cc1,100,71,0
CCn1cc2c3c(cc(C(=O)N[C@@H](Cc4ccccc4)[C@H](O)CNC4CCOCC4)cc31)N(C)S(=O)(=O)CC2,98,98,0
CCCC1(NC[C@@H](O)[C@H](Cc2ccccc2)NC(=O)c2cc(NCC)cc(N3CCCCS3(=O)=O)c2)CC1.Cl,98,98,1
Clc1cccc(Nc2ccc3c(N4CCCCC4)ncnc3n2)c1,97,93,54
CC(C)COc1ccc(Cl)cc1Cc1ccc(-c2nc3ccc(F)c(F)c3[nH]2)o1,94,85,26
